Screening data deposited in PubChem BioAssay by National Center for Advancing Translational Sciences (NCATS).
G9a inh = inhibitors of human histone lysine methyltransferase G9a; Potency, µM (series often up to 102 µM), most hits filed as inhibitors; G9a H3K9 monomethylation, AlphaScreen, 2 h; 350,000 compounds, 8.8% hits; also: nearly all actives have a fitted effect of over 75% in size
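AlphaScreen read-out: biotin-H3K9 peptide (500 nM) methylation by 20 nM enzyme with 20 uM SAM, 2 h at room temperature after 15 min compound preincubation; anti-monomethyl H3K9 antibody plus donor/acceptor beads, 10 min dark.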
HP1b chromo inh = blocks HP1-beta chromodomain binding to methylated histone tails; 390,000 compounds, 0.56% hits; Potency, µM (doses to about 114 µM), hits mostly inhibitors; AID 540317; AlphaScreen HP1-beta / biotin-H3K9me3 peptide binding; also: nearly all actives have a fitted effect of over 70% in size
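AlphaScreen: HP1-beta (50 nM) preformed 30 min with biotin-H3(1-18)K9me3 peptide (50 nM) in PBS pH 7.4, 0.01% Tween-20. Compound added for 30 min at RT, then streptavidin donor/nickel chelate acceptor beads (10 ug/mL) for 30 min.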
BAZ2B block = inhibitors of human BAZ2B bromodomain | AlphaScreen BAZ2B-H3K14Ac peptide displacement | AID 504333 | Potency, µM (series often up to 114 µM), actives largely listed as inhibitors | Q9UIF8 | 360,000 compounds, 4.4% hits; also: nearly all actives have a fitted effect of over 60% in size
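AlphaScreen displacement of biotin-H3(5-23)K14Ac peptide (50 nM final) from BAZ2B (50 nM final) in PBS pH 7.4, 0.01% Tween-20; complex preformed 30 min RT, then compounds (top 110 uM) 30 min RT, beads 20 min dark.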
Six1-Eya2 blk = inhibitors of human Six1/Eya2 interaction; Q15475+O00167; AlphaScreen GST-Six1/His-Eya2 binding, biochemical; hits give low values; activity change, % (no concentration beside the values); 360,000 compounds, 0.56% hits; AID 651725; in the data active = activity change below about -65%; inconclusive = mostly about -30% to -63%
Target sequence (O00167 whole entry, looked up): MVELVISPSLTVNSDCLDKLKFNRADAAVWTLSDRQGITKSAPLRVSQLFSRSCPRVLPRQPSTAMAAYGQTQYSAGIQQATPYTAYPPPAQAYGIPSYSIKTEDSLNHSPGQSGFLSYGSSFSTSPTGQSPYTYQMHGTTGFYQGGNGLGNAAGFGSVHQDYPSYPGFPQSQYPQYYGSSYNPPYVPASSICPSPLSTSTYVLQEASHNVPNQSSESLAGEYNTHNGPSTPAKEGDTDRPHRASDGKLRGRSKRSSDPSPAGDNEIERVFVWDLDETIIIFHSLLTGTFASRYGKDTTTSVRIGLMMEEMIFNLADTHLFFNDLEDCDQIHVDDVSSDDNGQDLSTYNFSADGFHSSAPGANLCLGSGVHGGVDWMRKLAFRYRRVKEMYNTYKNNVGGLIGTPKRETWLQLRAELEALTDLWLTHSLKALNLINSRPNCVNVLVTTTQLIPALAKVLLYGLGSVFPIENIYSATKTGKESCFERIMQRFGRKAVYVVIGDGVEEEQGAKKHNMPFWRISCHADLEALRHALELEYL
Target sequence (Q15475 whole entry, looked up): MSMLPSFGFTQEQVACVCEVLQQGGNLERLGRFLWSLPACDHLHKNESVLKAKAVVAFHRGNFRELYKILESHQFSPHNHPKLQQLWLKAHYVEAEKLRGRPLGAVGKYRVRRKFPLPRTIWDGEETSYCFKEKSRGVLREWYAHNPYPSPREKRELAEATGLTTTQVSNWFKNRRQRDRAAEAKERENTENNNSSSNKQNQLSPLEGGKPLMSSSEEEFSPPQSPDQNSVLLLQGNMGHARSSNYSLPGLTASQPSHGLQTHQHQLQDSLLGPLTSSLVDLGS
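Compounds are tested against tagged Six1 and Eya2 proteins bridged by glutathione donor and nickel acceptor beads; after a one-hour incubation at 37 °C without light, AlphaScreen emission is recorded.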
CtBP-E1A inh = CtBP/E1A binding inhibition | AlphaScreen GST-E1A/His-CtBP binding, 1536-well; hits give low values | AID 651724 | 340,000 compounds, 0.49% hits | activity change, % (test concentration not listed); in the data active = activity change below about -65%; inconclusive = mostly about -30% to -63%
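Steps: dispense buffer (Tris pH 8.0, NaCl 300 mM, TCEP 1 mM, BSA, Tween 20); add 5X protein mix (GST-E1A, His-CtBP, 125 nM each); pin 23 nL compound; 2 h at 37 °C, dark; add 5X beads (50 ug/mL); 1 h; read.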
JMJD2A Tudor inh = inhibitors of human JMJD2A Tudor domain; AlphaScreen JMJD2A-Tudor / H3K4me3 peptide binding; Potency, µM (doses to about 114 µM), most hits filed as inhibitors; 390,000 compounds, 4.4% hits; also: nearly all actives have a fitted effect of over 50% in size
Numbers stand for hits; i = inactive; ? = inconclusive; nt = not tested or not shown; [ ] = another dose, or the depositor's remark. Hits are enriched below; roughly 10% of the tested compounds scored in any of these assays. Unless noted, calls follow the shape of the dose curve; as a rule, active = well fitted inhibition curve with a large enough effect; inconclusive = small, poorly fitted or top-dose-only effect; inactive = no such curve, though single readings can be large or run the other way.

SMILES	G9a inh	HP1b chromo inh	BAZ2B block	Six1-Eya2 blk	CtBP-E1A inh	JMJD2A Tudor inh
CCOC(=O)Cc1cc(C(=O)Nc2ccc(Br)cc2)sc1-c1ccc(C)cc1	i	i	i	nt	nt	i
CCn1c(-c2ccc(C)cc2)n[nH]c1=S	1.26µM	i	i	i	i	7.94µM
COc1ccc(NC(=O)CN2C(=O)NC3(CCCC3)C2=O)cc1S(=O)(=O)N1CCCCC1	i	i	i	i	i	i
COc1ccc(Nc2nnc(SCc3cn4c(C)cccc4n3)s2)cc1	?	i	?	i	i	i
O=c1[nH]cnc2c1ncn2[C@@H]1C[C@@H](O)[C@H](CO)O1	i	i	i	i	i	i
O=C(Nc1ccc2nc(SCC(=O)N3CCCC3)sc2c1)c1ccccc1	i	i	i	nt	nt	i
O=C(Nc1ccc2ccccc2c1)c1ccccc1Cl	nt	nt	nt	i	i	nt
COc1ccccc1-n1c(C)cc(/C=C2/C(=N)N3C(=NC2=O)SN=C3S(C)(=O)=O)c1C	50µM	i	nt	i	i	i
Cc1ccc(C(=O)Nc2ccc3c(c2)C(=O)N(C)C3=O)c(C)c1	i	i	i	i	i	i
Cn1c(=O)c2c(SCC(=O)N3CCCC3)nc(-c3ccccc3)nc2n(C)c1=O	i	i	i	i	i	i
Cn1c(=O)n(C)c2cc(NS(=O)(=O)c3ccc(F)cc3)c(NCc3ccccc3)cc21	11µM	i	i	nt	nt	?
O=C(CCCCn1cnc2c(=S)nc[nH]c21)Nc1ccc(C(=O)O)c(O)c1	nt	71µM	nt	i	i	2.8µM
Cc1nn(CC(=O)NC2CC2)c(C)c1S(=O)(=O)NC(C)(C)C	nt	i	nt	i	i	i
COc1ccc(C(=O)c2cnc3ccc(C)cc3c2S(=O)(=O)c2ccccc2)cc1	?	i	?	nt	nt	?
CN(C)/C=C1\C(=O)Nc2ccccc21	?	i	i	i	i	i
O=C(Nc1cccc(Cl)c1)c1csc([C@H]2C[C@H](O)[C@@H](CO)O2)n1	nt	nt	nt	i	i	nt
Cc1cccc(C)c1-n1cccc1/C=C1/C(=N)N2C(=NC1=O)SN=C2S(C)(=O)=O	32µM	i	i	i	i	i
CCOC(=O)C1(Cc2cccc(OC)c2)CCN(Cc2cccc(OC)c2OC)CC1	i	i	i	i	nt	i[11.4 µM]
COc1cc(-c2ccc3ncnc(NCc4ccc(C)o4)c3c2)cc(OC)c1OC	nt	nt	nt	nt	nt	50.1µM
COc1ccc(CNC(=O)[C@@H]2CCCN2C(=O)[C@@H]2Cc3ccccc3CN2C(=O)OC(C)(C)C)cc1	i	i	i	i	i	i
O=C(CSc1ncnc2c1oc1ccccc12)NCc1ccco1	14µM	i	50µM	i	i	i
CCOC(=O)c1sc2cc([N+](=O)[O-])cc(SCC(C)C)c2c1N	i	?	i	i	i	40µM
CCOC(=O)C1=CCN(S(=O)(=O)c2ccc(C)cc2)C1c1cccc(F)c1 (centres undefined)	nt	nt	nt	i	i	nt
Cc1ccc(-c2nc(CS(=O)CC(=O)NC3CCCCC3)c(C)o2)cc1 (centres undefined)	?	i	i	i	i	i
C=Cc1ncc(OC)c2c1[nH]c1ccccc12	i[12.7 µM]	i	i	i	i	i
SMILES	G9a inh	HP1b chromo inh	BAZ2B block	Six1-Eya2 blk	CtBP-E1A inh	JMJD2A Tudor inh
COc1ccc(C(C)=O)cc1CSc1nc(NCCc2ccccc2)c2ccccc2n1	?	i	i	nt	nt	i
Nc1ccccc1Nc1cc(-c2ccccc2)[nH]n1	40µM	?	40µM	i	i	50µM
COc1cc(C(=S)N2CCOCC2)ccc1OS(=O)(=O)c1ccc(Cl)cc1	35µM	i	i	i	i	i
Fc1ccccc1OCCCCN1CCCCC1	50.1µM	i	?	i	i	79.4µM
NS(=O)(=O)c1ccc(NN=C2CCCCC2)c([N+](=O)[O-])c1	i	i	?	i	i	?
CCN(CC1COc2ccccc2O1)C(=S)NC1CC2CCC1C2 (centres undefined)	i	i	i	i	i	i
O=C(c1ccc(N2CCOCC2)nc1)N1CCOCC1	i	i	i	i	i	i
O=C(Cc1ccccc1)NCC(=O)OC(c1ccccc1)c1ccccc1	i	i	i	i	i	i
O=[N+]([O-])c1cc(-c2csc(NCCc3nc4cc(C(F)(F)F)ccc4n3CCCO)n2)ccc1Cl	nt	i	nt	i	i	45µM
CC(=O)Nc1c(Br)cc2c(c1Br)C(=O)c1ccccc1-2	nt	i	nt	i	i	i
COc1ccc(Cn2c(-c3ccc(OC)cc3)n[nH]c2=S)cc1	2.8µM	i	i	i	i	?
CC(Sc1ccsc1[N+](=O)[O-])C(=O)N1CCN(c2ccccn2)CC1 (centres undefined)	?	i	i	i	i	?
CC(C)(C)c1cc(CN(CCO)CCO)c(O)c(C(C)(C)C)c1	nt	i	i	i	i	i
O=C(CSc1nnc(-c2ccncc2)n1CC1CCCO1)NCc1ccccc1 (centres undefined)	i[12.7 µM]	i	i	i	i	i
Cc1n[nH]c(=S)n1/N=C/c1ccccc1OCc1ccc(Cl)cc1Cl	i	i	i	i	i	i
Cc1ccc(S(=O)(=O)N2CCN(C(=O)N(C)C)CC2)cc1C	i[12.7 µM]	i	i	i	i	i
O=C(NC1CCCC1)c1ccc2c(c1)N(Cc1ccccc1F)C(=O)c1ccccc1S2	i	i	i	nt	nt	i
O=C(CS(=O)c1ccc(F)cc1)N1CCOCC1 (centres undefined)	i	i	i	i	nt	i
COc1ccc(C2C(C(C)=O)=C(C)N=c3s/c(=C\c4ccco4)c(=O)n32)c(OC)c1 (centres undefined)	11µM	?	nt	?	?	32µM
O=C(O)CC1S/C(=N/N=C/C=C/c2ccccc2)NC1=O (centres undefined)	7.9µM	i	79µM	?	i	79µM
CCOC(=O)c1csc(N/N=C2\CCCc3ccccc32)n1	25µM	i	?	i	nt	?
CC(=O)c1ccc(OCc2cn(CC(=O)c3ccc(O)cc3)nn2)cc1	nt	i	nt	i	i	?
COc1ccc(C(NCC(=O)NC(C)c2ccc(Cl)cc2)c2ccccc2)cc1 (centres undefined)	i[2.33 µM]	?	79µM	i	i	25µM
Clc1cccc(CSc2ccc(-c3ccco3)nn2)c1	16µM	i	i	i	i	i
COCCCNC(=S)N1CCN(c2ccccc2)CC1	?	i	i	i	i	i
Nc1nnc(CC(=O)N/N=C/c2ccc(-c3cccc(C(=O)O)c3)o2)s1	?	i	i	-66	-71	?
COC(=O)C[C@@H]1C=C[C@H](NC(=O)c2cnccn2)[C@@H](CO)O1	nt	nt	nt	i	i	nt
CCOc1ccccc1/C=N/n1c(C2CCCCC2)n[nH]c1=S	14µM	i	i	i	i	?
